# Laboratory results: PubChem BioAssay (NCATS)
# Records with an inconclusive call do not appear. Unmarked numbers belong to inactive results. The call rests on the fitted dose curve; in most records, active means well fitted inhibition curve with a large enough effect; inconclusive means small, poorly fitted or top-dose-only effect; inactive means no such curve, though single readings can be large or run the other way.
# Target: Papain (Carica papaya) (UniProt P00784)
# Assay: Primary qHTS assay for inhibitors of the protease papain (AID 1645873);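 further: papain turnover of Z-FR-AMC read as the AMC fluorescence gain over 10 min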
# Conditions: papain Z-FR-AMC cleavage, AMC fluorescence; series mostly up to 49.8 µM; activity change, negative = inhibition: at the top concentration
# On the % scale 0 is the no-effect control and ±100 the full control effect.
# Sequence of Papain (Carica papaya) (P00784 whole entry, looked up): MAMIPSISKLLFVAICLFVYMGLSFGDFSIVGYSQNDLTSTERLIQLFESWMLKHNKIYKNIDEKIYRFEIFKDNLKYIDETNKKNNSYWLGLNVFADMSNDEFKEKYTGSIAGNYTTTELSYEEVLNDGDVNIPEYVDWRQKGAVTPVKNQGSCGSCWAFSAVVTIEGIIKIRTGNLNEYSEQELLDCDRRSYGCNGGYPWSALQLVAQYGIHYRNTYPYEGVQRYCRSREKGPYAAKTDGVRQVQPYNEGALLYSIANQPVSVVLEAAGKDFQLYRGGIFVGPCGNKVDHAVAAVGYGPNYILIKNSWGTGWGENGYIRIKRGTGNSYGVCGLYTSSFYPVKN
row,Structure (SMILES),"activity change, negative = inhibition"
1,COC(=O)C1=C(C)NC(C)=C(C(=O)OCCN(C)Cc2ccccc2)C1c1cccc([N+](=O)[O-])c1 (stereo unspecified),-1.89%
2,CC(=O)Oc1cc(C(C)C)c(OCCN(C)C)cc1C,1.89%
3,O=C1NCN(c2ccccc2)C12CCN(CCCC(c1ccc(F)cc1)c1ccc(F)cc1)CC2,7.83%
4,CCN(CC)CCCN(c1ccccc1)C1Cc2ccccc2C1,17.2%
5,CC(C)COCC(CN(Cc1ccccc1)c1ccccc1)N1CCCC1 (stereo unspecified),-5.85%
6,CNCCC(Oc1ccccc1OC)c1ccccc1 (stereo unspecified),-8.37%
7,CN(C)CCCN1c2ccccc2Sc2ccc(C(F)(F)F)cc21,14.9%
8,CCCN1C[C@H](CSC)C[C@@H]2c3cccc4[nH]cc(c34)C[C@H]21,-28.2%
9,CC(=O)[C@]1(O)Cc2c(O)c3c(c(O)c2[C@@H](O[C@H]2C[C@H](N)[C@H](O)[C@H](C)O2)C1)C(=O)c1ccccc1C3=O,-7.29%
10,CNCCCN1c2ccccc2CCc2ccccc21,-8.19%
11,CCCOc1ccccc1-c1nc2n[nH]nc2c(=O)[nH]1,-9.99%
